In PubChem BioAssay AID623868 (Vanderbilt High Throughput Screening Facility, 2012):
Hit rate of the full screen: of about 2,100 compounds, about 760 (36%) were called active.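 Rule for the calls: active = thallium-flux fluorescence traces judged by eye to show enhanced or reduced glutamate response, manual score 1 or -1, so both directions (some results past the limit were not filed as active); inactive = the rest, including fluorescent or raised-baseline compounds.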 The list is a sample of the results.

Assay: non-GIRK thallium flux modulation in mGlu8 cells, confirmation, counter-screen for GIRK activator project, cell-based, HEK-293 rmGlu8, no GIRK (AID 623868);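 note: extra codes mark interference with 3 for fluorescent and 4 for baseline rise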
Conditions: thallium flux fluorescence, at 10 µM, actives lie on both sides, codes: 1 enhancer, -1 blocker, 0 none, thallium stimulus containing EC20 glutamate

Row | Structure (SMILES) | manual score
1 | CC(O)c1nc2ccccc2n1C1CCCCC1 (configuration not stated) | 0 (inactive)
2 | COc1ccc(C(=O)NC(=S)N(Cc2ccccc2)Cc2ccccc2)cc1 | 1 (active)
3 | O=C(Nc1cccc(Cl)c1)Nc1nccs1 | 0 (inactive)
4 | CC(=O)Oc1ccc(N(C(C)=O)S(=O)(=O)c2cccs2)c2ccccc12 | 0 (inactive)
5 | COc1ccc(OCCCN2CCCCCC2)cc1 | 0 (inactive)
6 | CCCOc1ccc(NCC(=O)Nc2ccc(C)cc2C)cc1 | 0 (inactive)
7 | CCCCN(CCCC)C(=S)N/N=C/c1c(C)[nH]n(-c2ccccc2)c1=O | 1 (active)
8 | Cc1cccc(NC(=O)COc2ccc(Br)cc2/C=N/O)c1 | 0 (inactive)
9 | O=C(COc1ccccc1)NC(=S)Nc1ccc2c3c(cccc13)CC2 | 1 (active)
10 | COc1ccccc1C(=O)NC(=S)NNC(=O)c1sc2ccccc2c1Cl | 1 (active)
11 | O=C(CSc1cccc2cccc(Cl)c12)NCc1cccs1 | 0 (inactive)
12 | COc1cc(-c2nnc(CSc3nc4ccccc4s3)o2)cc(OC)c1OC | 0 (inactive)
13 | O=C(CSc1nnnn1-c1ccc(O)cc1)Nc1cccc(S(=O)(=O)N2CCCC2)c1 | 0 (inactive)
14 | COc1cccc(CNCCNC(=O)c2ccco2)c1OC | 0 (inactive)
15 | CCCCCCCCCn1c2c(c(=N)c3c1CCC3)CCC2 | 0 (inactive)
16 | CCC(CC)c1nnc(NC(=O)c2ccc3ccccc3n2)s1 | 1 (active)
17 | COC(=O)c1c(NS(=O)(=O)c2ccc(C)cc2)sc2c1CCC(C)C2 (configuration not stated) | 1 (active)
18 | C#CC(CO)N(CCN(Cc1ccccc1)C(C#C)CO)Cc1ccccc1 (configuration not stated) | 0 (inactive)
19 | CCn1c(O)c(N=NC(=O)CNc2cccc(C)c2)c2ccccc21 | 1 (active)
20 | Cc1ccc(-c2csc3ncnc(N4CCN(C(=O)c5ccccc5)CC4)c23)cc1 | 0 (inactive)
21 | COc1ccccc1N=Cc1nc(-c2ccccc2)oc1OC(C)=O | -1 (active)
22 | CCN(C#N)c1nc(NC(C)C)nc(NC(C)C)n1 | 0 (inactive)
23 | O=C(Nc1ccccc1)c1ccccc1NS(=O)(=O)c1ccc(Cl)s1 | 0.5 (inactive)

Row | Structure (SMILES) | manual score
24 | COc1cc(/C=C(/C#N)c2ccc(F)cc2)ccc1OCc1ccc(C(=O)O)o1 | -1 (active)
25 | O=C(Nc1nnc(-c2cccs2)o1)c1cccc(F)c1 | 1 (active)
26 | O=C(Nc1ccc(F)cc1)c1cccc2c1C(=O)N(Cc1ccccn1)C2 | 0 (inactive)
27 | COCC(C)OC(=O)c1c(N)n(CC(C)C)c2nc3ccccc3nc12 (configuration not stated) | 0 (inactive)
28 | O=C(O)c1oc2ccccc2c1CSc1ccccn1 | 0 (inactive)
29 | O=C(NC(=S)Nc1ccccc1N1CCCCC1)c1ccco1 | 0 (inactive)
30 | CCOc1ccc(C(=O)CN2CCN(S(=O)(=O)c3ccc(Br)cc3)CC2)cc1 | 0 (inactive)
31 | Cc1oc(-c2ccccc2)nc1CS(=O)CC(=O)O (configuration not stated) | 1 (active)
32 | C=CCSc1nc2sc3c(c2c(=O)n1CC)CCc1ccccc1-3 | 1 (active)
33 | Cc1nn(-c2ccccc2)c(OC(=O)c2cccs2)c1S(=O)(=O)c1ccccc1 | 0 (inactive)
34 | CCc1nnc(NC(=O)CSc2nnc(C3CCCCC3)n2-c2cccc(Cl)c2)s1 | -0.5 (inactive)
35 | Cn1ncc2cc(NC(=S)NC(=O)c3ccccc3)ccc21 | 1 (active)
36 | S=C(NCc1ccco1)N/N=C/c1ccc(Cl)cc1 | 1 (active)
37 | Cc1ccc(NC(=S)N/N=C/c2c(Cl)cccc2Cl)c(C)c1 | 1 (active)
38 | O=C(CNC(=S)NC(=O)c1cccs1)c1ccccc1 | 1 (active)
39 | CCN(CC)C(=O)CSc1ncnc2sc(-c3ccccc3)cc12 | 0.5 (inactive)
40 | CCC1CCCCN1C(=O)c1cc2cc(Br)ccc2oc1=O (configuration not stated) | 0 (inactive)
41 | O=C(NNC(=O)c1cccnc1SCc1cccc([N+](=O)[O-])c1)c1ccccn1 | 1 (active)
42 | COc1ccc(C(=S)Nc2ccc(N(C)C)cc2)cc1 | 0 (inactive)
43 | C=CCCCCCCCCc1nc(=S)[nH][nH]1 | 1 (active)
44 | O=C(Nc1nc2ccc(Cl)cc2s1)c1ccc(Br)o1 | 0.5 (inactive)
45 | COc1cc(OC)cc(C(=O)NC(=S)N2CCN(c3ccc(C(F)(F)F)cc3[N+](=O)[O-])CC2)c1 | 1 (active)
46 | O=c1c(-c2ccc(Cl)cc2)[n+]([O-])c2ccccc2n1O | 1 (active)

Row | Structure (SMILES) | manual score
47 | CN1C(=O)C2(C(C#N)=C(N)N(c3cc(Cl)cc(Cl)c3)C3=C2C(=O)CCC3)c2ccccc21 (configuration not stated) | -1 (active)
48 | CC1=CC(=O)OC1Cc1ccncc1 (configuration not stated) | 0 (inactive)
49 | O=C(NC(=S)Nc1ccc(Cl)cn1)c1cccs1 | 1 (active)
50 | COC(=O)c1c(NC(=O)Cc2cccs2)sc(C(=O)NC2CCCCC2)c1C | 0 (inactive)
51 | O=C(NC(=S)NNC(=O)c1cccs1)c1ccc(Br)o1 | 1 (active)
52 | COc1cccc(N(CC(=O)Nc2cccc(C(C)=O)c2)S(C)(=O)=O)c1 | 0 (inactive)
53 | S=C1Nc2cc(Cl)ccc2Sc2ccccc21 | 1 (active)
54 | Cn1c(=O)cc(OCCCC(=O)NCc2ccc3c(c2)OCO3)c2ccccc21 | 0 (inactive)
55 | O=S(=O)(Nc1ccccc1N1CCCCC1)c1ccc(Cl)s1 | 1 (active)
56 | CC(/C=N/NC(=O)c1c(Br)cnn1C)=C\c1ccccc1 | 0 (inactive)
57 | CCNC(=S)NNC(=O)c1cccn(Cc2ccc(Cl)cc2)c1=O | 0 (inactive)
58 | O=C(COc1ccc(Br)cc1Br)NC(=S)N1CCCc2ccccc21 | 0.5 (inactive)
59 | CC(C)(C)c1ccc(-c2n[nH]c(=S)n2C2CCCC2)cc1 | 1 (active)
60 | COc1ccc(Nc2nc(-c3cccc([N+](=O)[O-])c3)nc3ccccc23)cc1 | 0 (inactive)
61 | CN(Cc1ccccc1)C(=S)NC(=O)C1CCCCC1 | 1 (active)
62 | Cn1c(SCC(=O)N2c3ccccc3CCc3ccccc32)nnc1-c1ccc(O)cc1 | 0 (inactive)
63 | CCC(/C=N/NC(=O)C1COc2ccccc2O1)CC (configuration not stated) | 0 (inactive)
64 | CCC1CCCN1Cn1cnc2c([nH]c3ccc(OC)cc32)c1=O (configuration not stated) | 0 (inactive)
65 | COc1cc(NC(=O)CSCc2cnn(-c3ccccc3)c2-n2cccc2)cc(OC)c1 | 0 (inactive)
66 | FC(F)(F)Oc1ccc(NC(=S)NCc2ccccc2)cc1 | 0 (inactive)
67 | O=C(CSCc1ccc(Br)cc1)N=Nc1c(O)[nH]c2ccccc12 | 1 (active)
68 | O=C(NC(Nc1nc2ccc([N+](=O)[O-])cc2s1)(C(F)(F)F)C(F)(F)F)c1ccccc1Cl | 1 (active)
69 | COc1ccc(-n2ncc3c(NCc4cccs4)ncnc32)cc1 | 0 (inactive)

Row | Structure (SMILES) | manual score
70 | Cc1ccccc1Cn1cc(NC(=O)c2nc3ncccn3n2)cn1 | 0 (inactive)
71 | CC1(C)NC(=O)N(CC(O)COc2ccc(-c3ccc(C#N)cc3)cc2)C1=O (configuration not stated) | 0 (inactive)
72 | S=c1[nH]nc(-c2ccco2)n1/N=C/c1ccc(Br)s1 | 1 (active)
73 | C=CCNC(=O)C1CC(=O)N(c2ccc(OCC(=O)Nc3ccccc3)cc2)C1 (configuration not stated) | 0 (inactive)
74 | CSC(=O)NC12CC3CC(CC(C)(C3)C1)C2 | 0 (inactive)
75 | CC(C)NC(=S)NC(=O)c1ccc(Cl)cc1Cl | 1 (active)
76 | CNC(=S)N/N=C1\C(=O)c2cccc3cccc1c23 | 1 (active)
77 | CCOc1ccccc1N1CCN(C(=O)c2cc3c(s2)CCC3)CC1 | -1 (active)
78 | COc1cc(/C=C2\S/C(=N/S(=O)(=O)c3ccc(C)cc3)NC2=O)c([N+](=O)[O-])cc1OC | 0 (inactive)
79 | S=c1[nH]nc(-c2ccco2)n1/N=C/c1cccc(Cl)c1Cl | 1 (active)
80 | Cc1ccc(C)c(NC(=S)NNC(=O)c2csc3c2CCCC3)c1 | 1 (active)
81 | O=S(=O)(Nc1ccc2nc(C(F)(F)F)[nH]c2c1)c1ccccc1 | 0 (inactive)
82 | O=C(CSCC(=O)N1CCCCC1)Nc1nc(-c2ccc(Cl)s2)cs1 | 0 (inactive)
83 | N/C(=N/O)c1nc(N2CCCC2)nc(N(c2ccccc2)c2ccccc2)n1 | 0 (inactive)
84 | O=C(NC(=S)Nc1ccc(N2CCCCC2)cc1)c1ccco1 | 1 (active)
85 | NC1=NC2(CCCCC2)n2c(nc3ccccc32)N1 | 0 (inactive)
86 | Cc1ccc(CC(=O)N2CCN(c3cccc(C(F)(F)F)c3)CC2)cc1 | 0 (inactive)
87 | CC(C)OC(=O)/C(=C/c1cccnc1)NC(=O)c1ccccc1 | 0 (inactive)
88 | CCc1ccccc1N(C)C(=O)CCc1nc(-c2ccc(C)cc2)no1 | 0 (inactive)
89 | CCC(c1nnnn1Cc1ccc(OC)cc1)N(CCCO)Cc1cc2cc3c(cc2[nH]c1=O)OCO3 (configuration not stated) | 0 (inactive)
90 | CCN=c1scc(-c2ccco2)n1/N=C/c1ccc(O)cc1 | 0 (inactive)
91 | COCCn1c(=S)[nH]c2cc(C(=O)N3CCN(c4ccc(F)cc4)CC3)ccc2c1=O | 0 (inactive)
92 | CCN(CC)S(=O)(=O)c1cc(NC(=O)Cn2cnc3ccccc3c2=O)ccc1C | 0 (inactive)

Row | Structure (SMILES) | manual score
93 | Nc1nc(Nc2ccccc2)nc(NCc2ccco2)c1[N+](=O)[O-] | 0 (inactive)
94 | COc1ccc(OC)c(-c2c3cc(O)c(=O)cc-3oc3cc(O)c(O)cc23)c1 | 0 (inactive)
95 | C=CCNC(=S)Nc1sc2c(c1C(=O)OCC)CC(C)(CC)OC2 (configuration not stated) | 1 (active)
96 | COc1ccc(OC)c(C(=O)c2coc3ccc(O)c(CN4CCOCC4)c23)c1 | 0 (inactive)
97 | COCCN=c1scc(-c2cccs2)n1/N=C/c1ccc(O)c(O)c1O | 0 (inactive)
98 | CCCc1cc(-c2n[nH]c(=S)n2Cc2ccccc2)cs1 | 1 (active)
99 | COc1ccc(C(=O)NC(=S)N2CCC(C)CC2)cc1 | 1 (active)
100 | CC(C)C(C)(C#N)NC(=O)CSc1ncnc2sc(-c3ccccc3)cc12 (configuration not stated) | 0 (inactive)
101 | CCOC(=O)C(CC)Sc1nnc2cc(C)c3ccccc3n12 (configuration not stated) | -1 (active)
102 | CC(C)CC(=O)CN1C(=O)C2(OCCO2)c2ccccc21 | 0 (inactive)
103 | Cc1ccccc1C(=O)N/N=C/c1ccc([N+](=O)[O-])s1 | 0 (inactive)
104 | CSC1=NSC2=NC(=O)/C(=C/c3coc4ccccc4c3=O)C(=N)N12 | 3 (inactive)
105 | Cc1nc(N2CCN(C(=O)COc3ccccc3)CC2)c2c(C)c(C)sc2n1 | -1 (active)
106 | O=C(CSc1nc(O)cc(=O)n1-c1ccccc1)N1CCCCC1 | 2 (inactive)
107 | CCN1C(=O)/C(=C/c2ccc(C)s2)NC1=S | 0.5 (inactive)
108 | CCOc1ccc(Br)cc1/C(C)=N\NC1=NCCN1 | 0 (inactive)
109 | O=C(c1csc2c1CCCC2)N1CCN(c2ccc(F)cc2)CC1 | 0 (inactive)
110 | O=C(NC(=S)N(CCc1ccccc1)CCc1ccccc1)c1ccco1 | 1 (active)
111 | CCCc1cc(-c2n[nH]c(=S)n2CC(C)C)cs1 | 1 (active)
112 | Cc1ccc(C)n1-c1ccc(C(=O)NN)cc1 | 0 (inactive)
